Records with an inconclusive call do not appear. The source made the active and inactive calls. Rule for the calls, unless noted: active = hit-call score of the fitted dose curve at least 0.9, where 1 is the maximum; inactive = score below 0.9.
What was measured:
[1] = ATG_PBREM_CIS: Attagene CIS-FACTORIAL HepG2 Assay for human Phenobarbital-responsive Enhancer Module (PBREM) (AID 2282955); settings: HepG2 PBREM cis-reporter, Attagene multiplexed transcription; actives raise or lower the signal
Method in brief: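 After a 24 h incubation with test chemical, transfected HepG2 cells yield total RNA; reporter-specific RT-PCR products are fluorescently labelled, HpaI-digested and resolved by capillary electrophoresis against ROX size standards.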

[2] = target: Paired box protein Pax-6 (Homo sapiens) (UniProt P26367); test: ATG_Pax6_CIS: Attagene CIS-FACTORIAL HepG2 Assay for human Paired Box 6 (PAX6) (AID 2282956); settings: HepG2 CIS-FACTORIAL PAX6 reporter transcription, RNA readout; actives raise or lower the signal
Method in brief: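 Fluorescent RT-PCR products separated by capillary electrophoresis report PAX6-linked promoter mRNA in HepG2 cells 24 h post-dose. Curves fitted bidirectionally, DMSO as negative control.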

[3] = ATG_PXRE_CIS: Attagene CIS-FACTORIAL HepG2 Assay for human Pregnane X Receptor Element (PXRE) (AID 2282957); settings: HepG2 Attagene CIS-FACTORIAL PXRE reporter, mRNA; actives raise or lower the signal
Method in brief: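 Reporter transcripts under endogenous PXR-responsive cis-regulation quantified from total RNA of transfected HepG2 cells 24 h post-dosing, via RT-PCR with fluorescent primer extension and capillary electrophoresis. Gain or loss of signal fitted against DMSO baseline.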

[4] = ATG_RORE_CIS: Attagene CIS-FACTORIAL HepG2 Assay for human RAR-related Orphan Receptor Element (RORE) (AID 2282959); settings: HepG2 Attagene cis-factorial RORE reporter, mRNA; actives raise or lower the signal
Method in brief: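 Fluorescence intensity of reporter-specific cDNA fragments, separated by capillary electrophoresis, gives the signal. Source: HepG2 liver cells transiently transfected with cis-element reporters and exposed 24 h; DMSO-normalized bidirectional fit.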

[5] = ATG_Sox_CIS: Attagene CIS-FACTORIAL HepG2 Assay for human SRY-box transcription factor (SOX) (AID 2282960); settings: HepG2 Attagene cis-factorial SOX reporter, mRNA; actives raise or lower the signal
Method in brief: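 After 24 h of chemical treatment, transfected HepG2 reporter cells are lysed for total RNA. Transcript levels come from RT-PCR with labelled primer extension and capillary electrophoresis, analysed bidirectionally versus DMSO.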

[6] = target: Transcription factor Sp1 (Homo sapiens) (UniProt P08047); test: ATG_Sp1_CIS: Attagene CIS-FACTORIAL HepG2 Assay for human Specificity Protein 1 (Sp1) (AID 2282961); settings: HepG2 Sp1 cis-reporter transcription, actives raise or lower the signal
Method in brief: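 Sp1-driven reporter mRNA, read as capillary electrophoresis fluorescence after RT-PCR, in transiently transfected HepG2 cells dosed for 24 h; signal change in either direction relative to DMSO.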

[7] = ATG_SREBP_CIS: Attagene CIS-FACTORIAL HepG2 Assay for human Sterol Regulatory Element Binding (SREBP) (AID 2282962); settings: HepG2 Attagene cis-factorial SREBP reporter, mRNA; actives raise or lower the signal
Method in brief: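 Endogenous factor activity is measured in HepG2 through multiplexed reporter units under cis-element control. Following a 24 h incubation, reporter transcripts are reverse-transcribed, PCR-amplified and sized by capillary electrophoresis; activity is fitted in both directions relative to DMSO.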

[8] = target: Signal transducer and activator of transcription 3 (Homo sapiens) (UniProt P40763); test: ATG_STAT3_CIS: Attagene CIS-FACTORIAL HepG2 Assay for human Signal Transducer and Activator of Transcription 3 (STAT3) (AID 2282963); settings: HepG2, Attagene cis-factorial STAT3 reporter transcription; actives raise or lower the signal
Method in brief: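 HepG2, MRTU-transfected, 24 h dosing. RNA → RT → PCR → FAM label → HpaI → CE. Bidirectional fit vs DMSO.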

[9] = ATG_TA_CIS: Attagene CIS-FACTORIAL HepG2 Assay for human TA Basal Promoter (AID 2282964); settings: HepG2 Attagene CIS-factorial TA basal promoter reporter; actives raise or lower the signal
Method in brief: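 Steps: transfect HepG2 with MRTUs; dose 24 h; isolate RNA, DNase-treat, reverse-transcribe; PCR and FAM-label reporter cDNA; digest with HpaI 2h at 37 C; run capillary electrophoresis. Activity fitted both directions against DMSO.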

[10] = ATG_TCF_b_cat_CIS: Attagene CIS-FACTORIAL HepG2 Assay for human T-Cell-Factor with beta-catenin (TCF/b-cat) (AID 2282965); settings: HepG2 TCF/beta-catenin cis-reporter transcription, actives raise or lower the signal
Method in brief: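 Using capillary electrophoresis as the read-out, labelled reporter cDNA fragments from transiently transfected HepG2 were sized and quantified. Exposure lasted 24 hours; activity in either direction was referenced to DMSO.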

[11] = ATG_TAL_CIS: Attagene CIS-FACTORIAL HepG2 Assay for human TAL Basal Promoter (AID 2282966); settings: HepG2 Attagene cis-factorial TAL promoter reporter; actives raise or lower the signal;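 note: background control endpoint measuring basal TAL promoter reporter mRNA not a specific factor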
Method in brief: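 Background-control endpoint: basal TAL promoter reporter transcripts in transiently transfected HepG2, measured 24 h after dosing. Read-out by RT-PCR with fluorescent primer extension and capillary electrophoresis; gain or loss of signal fitted relative to DMSO.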

[12] = ATG_TGFb_CIS: Attagene CIS-FACTORIAL HepG2 Assay for human Transforming Growth Factor (TGF) (AID 2282967); settings: HepG2 Attagene CIS TGFb reporter, mRNA transcription; actives raise or lower the signal
Method in brief: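 Cells were dosed for 24 hours, after which total RNA was reverse-transcribed and reporter sequences amplified, labeled and sized by capillary electrophoresis. Activity was fitted in both directions against DMSO.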

[13] = ATG_VDRE_CIS: Attagene CIS-FACTORIAL HepG2 Assay for human Vitamin D Receptor Element (VDRE) (AID 2282968); settings: HepG2 VDRE cis-reporter transcription, actives raise or lower the signal
Method in brief: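 Steps: transfect HepG2 with multiple reporter transcription units; dose chemicals 24 h; isolate RNA; RT-PCR; label with 6-FAM primer extension; HpaI digest; capillary electrophoresis. Curves fitted both directions against DMSO.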

[14] = target: Nuclear receptor subfamily 1 group I member 3 (Homo sapiens) (UniProt Q14994); test: ATG_CAR_TRANS: Attagene TRANS-FACTORIAL HepG2 Assay for human Constitutive Androstane Receptor (CAR) (AID 2282969; active = hit-call score of the fitted dose curve at least 0.9, where 1 is the maximum;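 note: activators raise reporter mRNA above DMSO so AC50 marks induction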); settings: HepG2 Attagene TRANS-FACTORIAL CAR reporter
Method in brief: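 Steps: transient transfection of HepG2 with multiple GAL4-UAS reporter units; 24 h compound incubation; RNA isolation, RT-PCR, 6-FAM primer extension, HpaI digest; capillary electrophoresis. Gain-of-signal relative to DMSO negative control.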

[15] = target: Estrogen receptor (Homo sapiens) (UniProt P03372); test: ATG_ERa_TRANS: Attagene TRANS-FACTORIAL HepG2 Assay for human Estrogen Receptor alpha (ERa) (AID 2282970; active = hit-call score of the fitted dose curve at least 0.9, where 1 is the maximum); settings: HepG2 Attagene TRANS ERa GAL4 reporter, mRNA
Method in brief: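 Reporter transcripts were measured 24 h after dosing by RT-PCR with fluorescent primer extension and capillary electrophoresis. The system is transiently transfected HepG2 expressing exogenous NR-Gal4 chimeras driving GAL4-UAS reporters; DMSO is the baseline.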

[16] = target: X-box-binding protein 1 (Homo sapiens) (UniProt P17861); test: ATG_Xbp1_CIS: Attagene CIS-FACTORIAL HepG2 Assay for human X-box Binding Protein 1 (XBP1) (AID 2282972); settings: HepG2 XBP1 cis-element reporter, Attagene multiplex; actives raise or lower the signal
Method in brief: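 Multiplexed cis-reporter readout in transfected HepG2 liver cells. Exposure lasted 24 hours. Activity in either direction was fitted against DMSO as negative control and baseline.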

[17] = ATG_M_19_TRANS: Attagene TRANS-FACTORIAL HepG2 Assay for M19 Transcription Factor (Internal Marker) (AID 2282974; active = hit-call score of the fitted dose curve at least 0.9, where 1 is the maximum); settings: HepG2 Attagene TRANS-FACTORIAL M19 internal marker reporter
Method in brief: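 Measured here: internal-marker reporter transcript from HepG2 cells transfected with MRTUs, harvested at 24 h. cDNA PCR products were 6-FAM labelled by primer extension, cut with HpaI for 2 h at 37 C, and resolved by CE.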

[18] = target: Estrogen-related receptor gamma (Homo sapiens) (UniProt P62508); test: ATG_ERRg_TRANS: Attagene TRANS-FACTORIAL HepG2 Assay for human Estrogen-Related Receptor gamma (ERRg) (AID 2282977; active = hit-call score of the fitted dose curve at least 0.9, where 1 is the maximum;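 note: hits increase reporter signal over DMSO so potencies reflect activators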); settings: HepG2 Attagene TRANS reporter, ERRg transactivation
Method in brief: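 Exogenous NR-Gal4 chimera activity measured as reporter transcript induction after 24 h in transiently transfected HepG2 cells. RNA reverse-transcribed, PCR-amplified, 6-FAM-labelled and resolved by capillary electrophoresis; increase over DMSO baseline.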

[19] = ATG_PPRE_CIS: Attagene CIS-FACTORIAL HepG2 Assay for human Peroxisome Proliferator-activated Response Element (PPRE) (AID 2282958); settings: HepG2 PPRE cis-element reporter, Attagene transcription factor profiling; actives raise or lower the signal
Method in brief: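 Multiplexed reporter transcription units under cis-regulatory promoters were transfected into HepG2 cells to capture endogenous factor activity. A 24 h incubation preceded RNA isolation and fluorescent RT-PCR fragment analysis.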

Measured: AC50

Sequence of X-box-binding protein 1 (Homo sapiens) (P17861 whole entry, looked up): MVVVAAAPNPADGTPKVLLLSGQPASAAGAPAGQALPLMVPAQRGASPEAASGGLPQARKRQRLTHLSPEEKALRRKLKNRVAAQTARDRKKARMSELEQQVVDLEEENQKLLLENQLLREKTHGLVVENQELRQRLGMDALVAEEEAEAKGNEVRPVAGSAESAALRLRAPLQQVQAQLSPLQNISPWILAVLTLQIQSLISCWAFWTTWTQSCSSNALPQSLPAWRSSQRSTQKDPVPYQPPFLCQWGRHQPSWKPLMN
Sequence of Paired box protein Pax-6 (Homo sapiens) (P26367 whole entry, looked up): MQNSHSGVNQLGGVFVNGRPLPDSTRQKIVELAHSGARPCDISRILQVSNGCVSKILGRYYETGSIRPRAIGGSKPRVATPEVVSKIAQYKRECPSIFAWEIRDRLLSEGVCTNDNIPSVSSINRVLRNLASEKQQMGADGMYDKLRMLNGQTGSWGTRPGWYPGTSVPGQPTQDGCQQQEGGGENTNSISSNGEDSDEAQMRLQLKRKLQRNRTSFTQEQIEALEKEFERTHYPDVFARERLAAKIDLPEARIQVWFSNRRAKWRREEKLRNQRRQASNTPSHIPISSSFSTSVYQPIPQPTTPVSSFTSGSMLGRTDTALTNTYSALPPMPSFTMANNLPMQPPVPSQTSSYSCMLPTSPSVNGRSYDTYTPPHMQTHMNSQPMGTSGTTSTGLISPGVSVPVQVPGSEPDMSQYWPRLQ
Sequence of Estrogen receptor (Homo sapiens) (P03372 whole entry, looked up, the tested form may be a part): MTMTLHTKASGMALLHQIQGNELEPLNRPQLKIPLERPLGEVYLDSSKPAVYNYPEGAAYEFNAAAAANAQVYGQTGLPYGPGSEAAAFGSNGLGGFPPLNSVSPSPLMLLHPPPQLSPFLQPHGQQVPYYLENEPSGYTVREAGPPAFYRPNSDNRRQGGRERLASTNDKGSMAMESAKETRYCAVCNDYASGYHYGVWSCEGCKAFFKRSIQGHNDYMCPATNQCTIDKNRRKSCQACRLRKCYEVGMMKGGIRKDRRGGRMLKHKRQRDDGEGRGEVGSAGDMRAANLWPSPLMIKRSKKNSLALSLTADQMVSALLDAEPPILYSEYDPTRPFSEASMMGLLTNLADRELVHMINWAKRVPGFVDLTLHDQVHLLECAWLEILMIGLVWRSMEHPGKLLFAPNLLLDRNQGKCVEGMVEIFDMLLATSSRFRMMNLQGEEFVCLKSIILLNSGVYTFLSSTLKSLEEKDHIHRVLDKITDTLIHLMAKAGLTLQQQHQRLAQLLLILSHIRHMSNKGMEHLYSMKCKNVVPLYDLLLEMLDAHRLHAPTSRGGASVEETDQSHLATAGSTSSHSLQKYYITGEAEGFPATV
Sequence of Transcription factor Sp1 (Homo sapiens) (P08047 whole entry, looked up): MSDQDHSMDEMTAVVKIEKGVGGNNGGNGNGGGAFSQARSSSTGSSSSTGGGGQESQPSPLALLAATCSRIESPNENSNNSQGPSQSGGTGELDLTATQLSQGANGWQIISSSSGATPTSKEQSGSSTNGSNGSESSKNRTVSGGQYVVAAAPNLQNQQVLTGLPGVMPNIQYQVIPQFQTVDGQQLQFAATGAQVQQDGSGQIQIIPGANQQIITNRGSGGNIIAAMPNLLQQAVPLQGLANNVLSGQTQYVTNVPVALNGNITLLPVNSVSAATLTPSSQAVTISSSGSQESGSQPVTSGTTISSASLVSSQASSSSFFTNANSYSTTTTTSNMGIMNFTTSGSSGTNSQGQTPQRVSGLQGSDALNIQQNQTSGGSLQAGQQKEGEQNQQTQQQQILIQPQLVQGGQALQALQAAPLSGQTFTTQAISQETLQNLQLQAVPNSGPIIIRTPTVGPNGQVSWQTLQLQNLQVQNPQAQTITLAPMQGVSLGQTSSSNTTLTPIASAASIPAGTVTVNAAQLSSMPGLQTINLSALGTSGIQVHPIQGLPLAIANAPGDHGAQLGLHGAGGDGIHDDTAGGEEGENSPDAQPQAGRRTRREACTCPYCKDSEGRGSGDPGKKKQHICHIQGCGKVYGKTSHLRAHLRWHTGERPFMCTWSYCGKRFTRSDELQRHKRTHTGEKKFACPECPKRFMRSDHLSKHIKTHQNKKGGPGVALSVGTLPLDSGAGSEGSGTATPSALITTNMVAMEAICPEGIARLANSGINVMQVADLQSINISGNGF
Sequence of Signal transducer and activator of transcription 3 (Homo sapiens) (P40763 whole entry, looked up): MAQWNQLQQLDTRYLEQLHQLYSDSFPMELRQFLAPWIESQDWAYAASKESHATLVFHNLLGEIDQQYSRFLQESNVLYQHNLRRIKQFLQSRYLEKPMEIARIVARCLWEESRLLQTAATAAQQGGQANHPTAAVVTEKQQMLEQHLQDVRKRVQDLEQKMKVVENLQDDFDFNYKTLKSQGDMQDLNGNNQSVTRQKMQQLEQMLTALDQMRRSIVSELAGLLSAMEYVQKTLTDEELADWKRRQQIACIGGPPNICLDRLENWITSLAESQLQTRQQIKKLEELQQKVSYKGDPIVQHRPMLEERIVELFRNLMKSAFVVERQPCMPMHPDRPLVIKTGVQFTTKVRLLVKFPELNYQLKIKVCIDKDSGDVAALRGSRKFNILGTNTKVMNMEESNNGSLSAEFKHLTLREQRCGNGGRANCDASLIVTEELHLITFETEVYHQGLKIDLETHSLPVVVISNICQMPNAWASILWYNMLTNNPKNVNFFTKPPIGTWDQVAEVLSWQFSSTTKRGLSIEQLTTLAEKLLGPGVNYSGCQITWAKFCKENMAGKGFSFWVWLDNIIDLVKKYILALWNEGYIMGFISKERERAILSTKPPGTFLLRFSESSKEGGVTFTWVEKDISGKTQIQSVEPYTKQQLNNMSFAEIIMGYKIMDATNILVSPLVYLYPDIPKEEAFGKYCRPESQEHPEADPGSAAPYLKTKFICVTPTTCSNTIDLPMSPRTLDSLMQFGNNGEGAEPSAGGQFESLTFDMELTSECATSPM
Sequence of Estrogen-related receptor gamma (Homo sapiens) (P62508 whole entry, looked up, the tested form may be a part): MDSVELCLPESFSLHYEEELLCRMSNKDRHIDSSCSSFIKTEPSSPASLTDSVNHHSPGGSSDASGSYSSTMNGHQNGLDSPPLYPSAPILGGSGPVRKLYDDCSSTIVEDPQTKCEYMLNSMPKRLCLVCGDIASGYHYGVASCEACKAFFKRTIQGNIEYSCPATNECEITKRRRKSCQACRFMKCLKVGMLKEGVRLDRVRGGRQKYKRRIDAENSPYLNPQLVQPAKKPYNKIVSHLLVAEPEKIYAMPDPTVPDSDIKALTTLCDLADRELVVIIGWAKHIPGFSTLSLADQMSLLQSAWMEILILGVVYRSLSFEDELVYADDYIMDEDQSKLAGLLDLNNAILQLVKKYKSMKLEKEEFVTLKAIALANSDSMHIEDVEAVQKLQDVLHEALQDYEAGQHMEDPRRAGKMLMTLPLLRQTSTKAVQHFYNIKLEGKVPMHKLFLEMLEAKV
Sequence of Nuclear receptor subfamily 1 group I member 3 (Homo sapiens) (Q14994 whole entry, looked up, the tested form may be a part): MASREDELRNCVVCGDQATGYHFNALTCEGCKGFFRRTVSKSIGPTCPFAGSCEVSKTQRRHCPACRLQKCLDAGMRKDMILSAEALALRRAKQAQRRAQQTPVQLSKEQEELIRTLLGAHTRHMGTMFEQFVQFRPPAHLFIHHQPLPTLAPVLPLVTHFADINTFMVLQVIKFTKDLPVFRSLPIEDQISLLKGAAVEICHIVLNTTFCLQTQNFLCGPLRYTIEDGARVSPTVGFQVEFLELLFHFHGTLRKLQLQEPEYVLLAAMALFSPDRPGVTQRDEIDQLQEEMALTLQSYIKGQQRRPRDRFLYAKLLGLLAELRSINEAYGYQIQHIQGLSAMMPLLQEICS

COC(=O)c1ccccc1C(=O)OC
active: [3] 32.8 µM
not listed: [19]
inactive: all other assays above

O=C(O)COc1nc(Cl)c(Cl)cc1Cl
active: [3] 59.9 µM | [19] 50 µM
not listed: [13] | [14] | [17] | [18]
inactive: all other assays above
